Screening results (PubChem BioAssay)
KinaseGlo FLuc: blocks Kinase-Glo luciferase, a counter-screen artifact; Kinase-Glo luciferase, ATP luminescence, 8 min; Potency, µM (series often up to 38.3 µM), for the others: at the highest dose activity change, negative = inhibition, usual class: inhibitors; hit rate 0.28% among 200,000; AID 1379; further: on the % scale 0 is the no-effect control and ±100 the full control effect; nearly all actives have a fitted effect of over 60% in size
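Compounds were added to a substrate mix at pH 7.2 (50 mM imidazole, 10 uM ATP, within the enzyme's linear range), followed by Kinase-Glo detection reagent; luminescence was measured after 8 minutes at ambient temperature.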
NPC1 promoter act: activators of NPC1 promoter | Huh7 NPC1 promoter luciferase reporter, 24 h | Potency, µM (doses to about 9.22 µM), inactives show top-dose activation, hits mostly activators | hit rate 2.4% among 320,000; further: % of control where 0% means no effect; nearly all actives have a fitted effect of over 60% in size
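Luminescence from an NPC1 promoter-driven luciferase reporter in stably transfected Huh7 cells was measured after 24 h compound treatment at 37 °C, followed by 10 min ambient incubation with luciferase detection reagent.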
ELG1 genotoxic: inducers of genotoxicity in HEK293T ELG1-luciferase cells. HEK293T ELG1-luciferase reporter, luminescence, 16 h. Potency, µM (series often up to 46 µM), inactives show at the top dose activity change, positive = activation, most hits filed as activators. hit rate 1.3% among 330,000; further: % of control where 0% means no effect; nearly all actives have a fitted effect of over 60% in size
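Reporter readout depends on ELG1 protein level, which increases with genetic stress. After 16 hr compound exposure at 37 °C, luciferase activity was quantified using ONE-Glo.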
SMN2 splice enh: SMN2 splice variant enhancement; HEK293 SMN2-luciferase splicing reporter, luminescence, 30-36 h; Potency, µM (titrated, usually from 46.1 µM), for inactives: at the top dose activity change, positive = activation, actives largely listed as activators; hit rate 2.8% among 210,000; AID 1458; further: % of control where 0% means no effect; nearly all actives have a fitted effect of over 55% in size
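qHTS luciferase splicing reporter: luminescence rises when SMN2 exon 7 is included in transfected HEK293 cells. Compound exposure lasted 30-36 h at 37C, with 4.5 mM final sodium butyrate as control, followed by a ONE-Glo read.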
FLuc modulator: inhibits or activates purified firefly luciferase, miR-21 counter-screen; P08659; purified FLuc, Km substrates, luminescence inhibition; AID 588342; Potency, µM (highest dose often 57.5 µM), inactives show at the highest dose activity change, negative = inhibition, hits mostly inhibitors; hit rate 6.9% among 360,000;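 further: plate controls were vehicle for no effect and reference inhibitor for full effect; nearly all actives have a fitted effect of over 55% in size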
Target sequence (P08659 whole entry, looked up): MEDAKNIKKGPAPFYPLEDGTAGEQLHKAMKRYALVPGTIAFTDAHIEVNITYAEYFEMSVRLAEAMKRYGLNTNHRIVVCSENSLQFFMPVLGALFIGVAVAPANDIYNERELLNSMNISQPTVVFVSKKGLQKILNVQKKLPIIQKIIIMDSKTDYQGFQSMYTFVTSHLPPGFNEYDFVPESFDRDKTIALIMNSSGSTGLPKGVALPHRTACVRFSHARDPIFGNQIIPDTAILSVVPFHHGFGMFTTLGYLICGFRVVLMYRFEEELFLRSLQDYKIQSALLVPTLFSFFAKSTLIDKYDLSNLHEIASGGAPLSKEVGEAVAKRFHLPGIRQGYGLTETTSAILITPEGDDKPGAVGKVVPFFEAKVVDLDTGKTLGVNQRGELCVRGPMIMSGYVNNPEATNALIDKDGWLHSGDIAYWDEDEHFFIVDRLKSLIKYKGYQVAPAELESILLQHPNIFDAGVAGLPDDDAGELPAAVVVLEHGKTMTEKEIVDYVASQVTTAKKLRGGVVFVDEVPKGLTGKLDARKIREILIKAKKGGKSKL
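Purified P. pyralis luciferase, 10 nM final, with Km-level 10 uM D-luciferin and 10 uM ATP in 50 mM Tris acetate pH 7.5, 10 mM Mg acetate, 0.01% Tween-20, 0.05% BSA; 6-point qHTS titration about 60 µM downward; luminescence read.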
Rab9 prom act: activators of Rab9 promoter; Huh7 Rab9 promoter-luciferase reporter, luminescence, 24 h; hit rate 2.8% among 320,000; Potency, µM (highest dose often 9.22 µM), inactives show top-dose activation, negative = inhibition, most hits filed as activators; AID 485297; further: % of control where 0% means no effect; nearly all actives have a fitted effect of over 60% in size
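Luminescence read-out: Huh7 cells stably expressing Rab9-luciferase, treated 24 h with compound at 37 °C, then lysed with luciferase reagent for 10 min at ambient before reading.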
Starred values were filed as active, the others as inactive; ? = inconclusive; . = no result given. Sampled rows, rich in hits. Any-hit rate of the full collection: about 7.5%. The call rests on the fitted dose curve; in most records, active means well fitted curve in the direction sought with a large enough effect; inconclusive means small, poorly fitted or top-dose-only effect, or another doubt; inactive means no such curve, though single readings can be large; an effect the other way counts as inactive or inconclusive. Potency means the concentration at half of the fitted maximal effect.

SMILES	KinaseGlo FLuc	NPC1 promoter act	ELG1 genotoxic	SMN2 splice enh	FLuc modulator	Rab9 prom act
COc1ccccc1NC(=O)COc1ccc(CO)cc1Cl	-3.7%	?	14.6µM*	76.4%	6.75µM*	?
Cc1ccc(-n2c(C)cc(/C=N/NC(=O)CC3(C)OCCO3)c2C)c(C)c1	-3.4%	0.9%	-0.7%	-48.0%	?	1.0%
COCC(=O)Nc1nc2ccc(S(C)(=O)=O)cc2s1	-4.3%	16.8%	16.4%	-1.8%	?	18.3%
CC(=O)Cc1nsc(NC(=O)c2ccc(-c3ccc(Cl)cc3Cl)o2)n1	-3.6%	2.6%	-3.0%	-2.0%	6.75µM*	2.8%
Cc1ccc(C(=O)N/C(=C\c2cn(C)c3ccccc23)C(=O)NCCN2CCOCC2)cc1	.	-5.9%	-0.1%	.	0.0%	-1.8%
O=C(Cn1cc(S(=O)(=O)Cc2ccc(F)cc2)c2ccccc21)NCCc1ccccc1	.	.	.	.	-2.0%	.
CCOn1c(=O)c(-c2ccc(Br)cc2)[n+]([O-])c2ccccc21	.	1.3%	-0.7%	.	3.3%	0.3%
Cc1ccc(C(=O)NC(Cc2c[nH]c3ccccc23)C(=O)O)cc1 (stereo unspecified)	-3.0%	2.6%	-0.1%	1.8%	?	1.3%
O=C(Nc1ccc(F)cc1)Nc1ccccc1C(=O)NCCN1CCNC1=O	.	-5.5%	-0.4%	.	16.9µM*	0.9%
C/C(=N/NC(=O)c1cccs1)c1c(C)[nH]n(-c2nc3ccccc3s2)c1=O	10µM*	2µM*	?	11.2µM*	0.601µM*	2µM*
CN(C(=O)c1cccnc1)c1nnc(-c2cnccn2)s1	-3.4%	4.1%	13.8%	21.4%	?	-0.4%
COc1ccc(C(CNC(=O)c2cccc(S(=O)(=O)Nc3cccc(C)c3)c2)N2CCOCC2)cc1 (stereo unspecified)	.	0.2%	-4.8%	.	-1.9%	5.2%
Cc1cc(=O)n(CCc2ccccc2)c(O)c1C#N	-0.9%	20.3%	2.7%	1.0%	13.5µM*	?
CCOC(=O)c1sc(NC(=O)Nc2ccc(Cl)cc2)cc1C	1.5%	20.0%	?	-22.0%	6.75µM*	1.3%
CCOC(=O)COc1cc(C)c(Cl)cc1C(=O)c1ccn2nc(-c3ccc(OC)cc3)cc2n1	.	.	.	2.8%	?	.
O=C(c1cc2cc(Br)ccc2o1)N1CCCCC1	-6.0%	2.51µM*	?	11.2µM*	10.7µM*	3.98µM*
O=C(OCc1cccc([N+](=O)[O-])c1)c1ccc2ccccc2n1	1.5%	-28.9%	2.6%	12.5%	26.9µM*	-2.6%
CCOc1ccccc1NC(=O)Cn1c(=O)n(CCCCC(=O)NCCCOC)c(=O)c2ccccc21	.	.	.	28.9%	-0.3%	.
COC(=O)c1ccc(/C(O)=C(\C#N)c2nc3ccccc3s2)cc1	.	2.82µM*	3.3%	.	7.57µM*	3.16µM*
Cc1ccccc1C(=O)Nc1nncs1	20.6%	0.4%	9.6%	-7.2%	2.2%	21.7%
CC(C)(C)C(=O)NC(=S)Nc1sc2c(c1C(N)=O)CCC2	0.3%	?	28.4%	10µM*	4.78µM*	?
CCOc1ccc(-c2cc(CCCC(=O)Nc3cccc(OC)c3)no2)cc1	2.2%	-19.2%	4.8%	12.0%	6.75µM*	-20.7%
Cc1ccc2c(c1)C(=O)OC(C(=O)Nc1ccc(C(=O)O)cc1)C2 (stereo unspecified)	.	.	.	-3.4%	7.57µM*	.
CCCn1nc2cc(C(=O)NCc3ccc(C)cc3)ccc2c1OCC	1.5%	-3.5%	-0.2%	-0.1%	-11.3%	-5.6%
COc1ccc(/C=C/C(=O)NC(=S)NNC(=O)Cc2cccs2)cc1	-0.4%	12.5%	?	12.6µM*	-12.5%	24.3%
SMILES	KinaseGlo FLuc	NPC1 promoter act	ELG1 genotoxic	SMN2 splice enh	FLuc modulator	Rab9 prom act
COc1cc(NC(=O)CCC(=O)Nc2ccc3nc(N4CCOCC4)cc(C)c3c2)cc(OC)c1OC	.	24.1%	6.2%	.	15.1µM*	16.5%
CCCc1nc2c(sc3nc4c(cc32)COC(C)(C)C4)c(=O)n1Cc1ccco1	2.6%	-2.5%	-3.1%	-17.1%	-0.8%	-3.0%
N/C(=N\OC(=O)COc1ccccc1)c1ccc(Cl)cc1	2.0%	-0.5%	?	20.8%	?	-0.1%
c1ccc(-c2cc(-c3ccccc3)n3ncnc3n2)cc1	10.1%	-0.6%	2.8%	-31.1%	0.3%	-8.7%
O=C(Nc1nc2c(s1)CCCC2)c1ccc(N2C(=O)CCC2=O)cc1	.	?	?	.	19µM*	?
CCOc1ccccc1N(CC(=O)N1CCc2ccccc2C1)S(=O)(=O)c1ccccc1	.	.	.	-3.0%	-7.7%	.
CCOc1ccc(NC(=O)C2CCCN(c3nnc(-n4c(C)ccc4C)s3)C2)cc1 (stereo unspecified)	.	.	.	-10.7%	0.1%	.
Cn1c(CSc2nc3ccccc3s2)nc2ccccc21	-6.7%	?	13µM*	15.8µM*	10.7µM*	?
O=C(N/N=C/c1ccccn1)c1ccc(N/N=C/c2ccccn2)cc1	-5.8%	22.7%	-3.2%	14.1µM*	2.39µM*	2.24µM*
COc1ccc(OC)c(/C=N/N=C2\SCC(=O)N2Cc2ccco2)c1	4.2%	2.8%	2.5%	-18.5%	0.5%	-0.5%
Cc1ccc(OCc2nc(-c3ccccn3)n[nH]2)cc1	-6.3%	?	6.7%	?	23.9µM*	?
CCn1cc2nc(SCC(=O)Nc3ccc(OC)c(Cl)c3)n(Cc3ccc(OC)cc3)c(=O)c2n1	.	.	.	4.8%	-8.9%	.
Cc1[nH]n(-c2ccccc2)c(=O)c1N=Nc1cccc(C(=O)O)c1	.	?	?	.	0.269µM*	1.12µM*
O=C(Oc1ccc2c(c1)C(=O)c1ccccc1CO2)c1ccccc1	-1.9%	1.0%	?	-7.5%	21.3µM*	13.8%
CC(C)CCNC(=O)C1CCN(c2nc3ccccc3o2)CC1	-2.4%	0.9%	-6.7%	-30.6%	-2.3%	-1.4%
COc1ccc(N(CC(=O)N2CCN(c3ccccc3)CC2)S(=O)(=O)c2c(C)nn(C)c2C)cc1	.	.	.	-4.9%	2.6%	.
Cc1cc(N)c(-n2cc3c(=O)n(C)c(=O)n(C)c3c2)cc1C	-17.2%	16.2%	?	?	16.9µM*	?
COc1ccccc1NC(=O)COc1ccc(Br)cc1CO	2.2%	5.7%	-0.3%	-21.2%	-10.2%	12.9%
Cc1occc1C(=O)Nc1sc2c(c1C(N)=O)CCC(C(C)(C)C)C2 (stereo unspecified)	15.4%	4.0%	14.1%	-9.3%	?	17.2%
COc1cc(SC)ccc1C(=O)Nc1cc(C)c(OCC(=O)N2CCOCC2)c(C)c1	.	26.7%	-4.7%	.	6.01µM*	24.8%
O=C(Cc1ccccc1)c1nc2ccccc2s1	-12.7%	2.51µM*	?	3.98µM*	10.7µM*	2.82µM*
CCCCc1nc2cc(C(=O)N3CCC(O)CC3)ccc2o1	.	1.58µM*	?	.	10.7µM*	2µM*
COc1ccc(S(=O)(=O)Nc2cccc(-c3ccc(N4CCCCCC4)nn3)c2)cc1F	.	.	.	.	5.36µM*	.
O=C(C1=NN[C@@H]2C(=O)N(Cc3ccccc3)C(=O)[C@H]12)c1ccc(F)cc1	.	-1.2%	-2.2%	.	-1.7%	-7.7%
Cc1ccsc1/C=C1\Oc2cc(OCC(=O)c3ccccc3)ccc2C1=O	-7.7%	10.2%	6.9%	-6.7%	2.69µM*	0.8%
COc1ccc(NC2CCCN(C(=O)c3ccccc3C(F)(F)F)C2)cc1 (stereo unspecified)	.	-2.8%	-4.8%	.	1.1%	1.3%
